The target of test [1] is Protein phosphatase 1D (Homo sapiens) (UniProt O15297). The test can be described thus: RapidFire Mass Spectrometry qHTS Assay for Modulators of WT P53-Induced Phosphatase 1 (WIP1) (AID 1347424).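 Also: amount of dephosphorylated VEPPL-S-QETFS peptide product formed by WIP1; series mostly up to about 63 µM.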 The essentials: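 RapidFire mass spectrometry measured dephosphorylated peptide after 5 min room-temperature reaction of 2 uM VEPPL-pS-QETFS with 10 nM WIP1 (50 mM Tris-HCl pH 7.5, 30 mM MgCl2, 0.1 mM EGTA, BSA), following 1 hr compound preincubation; 1 uM isotope-labelled product standard.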
Protein phosphatase 1D (Homo sapiens), sequence (O15297 whole entry, looked up): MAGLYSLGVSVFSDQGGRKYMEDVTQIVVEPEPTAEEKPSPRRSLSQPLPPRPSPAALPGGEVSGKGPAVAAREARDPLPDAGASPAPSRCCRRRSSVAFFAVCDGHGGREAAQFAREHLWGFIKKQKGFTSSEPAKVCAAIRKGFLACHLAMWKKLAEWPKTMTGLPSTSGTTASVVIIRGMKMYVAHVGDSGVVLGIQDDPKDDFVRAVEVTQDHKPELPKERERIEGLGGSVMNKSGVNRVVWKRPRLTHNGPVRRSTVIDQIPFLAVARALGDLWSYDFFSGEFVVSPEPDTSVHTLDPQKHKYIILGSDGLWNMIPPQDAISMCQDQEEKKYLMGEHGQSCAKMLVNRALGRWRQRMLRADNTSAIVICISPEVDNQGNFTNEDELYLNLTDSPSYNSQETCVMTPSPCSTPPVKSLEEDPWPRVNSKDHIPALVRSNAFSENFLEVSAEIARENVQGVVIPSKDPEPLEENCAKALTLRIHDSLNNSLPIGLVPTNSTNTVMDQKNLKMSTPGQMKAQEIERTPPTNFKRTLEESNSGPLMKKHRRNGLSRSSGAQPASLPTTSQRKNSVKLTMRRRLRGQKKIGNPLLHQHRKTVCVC

Test [2] has the same target. The test can be described thus: Rhodamine-PBP qHTS Assay for Modulators of WT P53-Induced Phosphatase 1 (WIP1) (AID 1347425). The essentials:
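Steps: enzyme with Rh-PBP sensor and compounds, room-temperature incubation of 1 hr, baseline read, addition of VEPPL-pS-QETFS (10 uM final), kinetic fluorescence reads at 525/598 nm. Activity equals final minus baseline signal.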
On the technique in general: In qHTS, concentration-response curves come from the screen itself.

Test [3] can be described thus: Primary qHTS for inhibitors of La Crosse Virus (LACV) - induced cell death in SH-SY5Y cells (AID 1508616).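 Also: top concentration of the series differs between compounds; higher means more rescue of cells from virus-induced death.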 The method, boiled down: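 Rescue of virus-induced death was read as ATPLite luminescence after 6 days at 37C, scaled between DMSO wells with LACV and without virus. Cells were SH-SY5Y, 6000/well, infected at 0.01 MOI after compound addition.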
Test [4] addresses Calcium and integrin-binding protein 1 (Homo sapiens) (UniProt Q99828). The test can be described thus: Primary qHTS for Identification of Calcium Integrin Binding Protein 1 (CIB1) Competitor (AID 1508620). Also: potency is read from the fitted curve at half-maximal effect. The essentials: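 CIB1-GST (1 uM final) and compound incubated 15 min at room temperature before adding FITC-alphaIIb peptide tracer (100 nM final). Competition for binding read by fluorescence polarization (ex 480, em 540) after another 15 min at room temperature.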

Test [5] is described as follows: Counterscreen qHTS for small molecule stabilizers of the endoplasmic reticulum resident proteome: GLuc-NoTag assay (AID 1508627).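 Also: SH-SY5Y cells given compound then 100 nM thapsigargin to empty ER calcium; series mostly up to about 76 µM.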 The method, boiled down: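 Counterscreen line: SH-SY5Y-GLuc-NoTag cells, treated with compound 19 hr before a 4 hr, 100 nM thapsigargin calcium depletion. Secreted Gaussia luciferase in the medium was measured by luminescence after coelenterazine was added (0.07x final), with cells unlysed.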
Background: A counterscreen serves to expose hits that act by an unwanted route or on another target.

Data on 9 compounds can be found in PubChem BioAssay (NCATS).

The structures appear in SMILES notation. Records with an inconclusive call do not appear. A call without a number means that no potency is given here. The source made the active and inactive calls. Calls follow the shape of the dose curve; as a rule, active = well fitted curve in the direction sought with a large enough effect; inconclusive = small, poorly fitted or top-dose-only effect, or another doubt; inactive = no such curve, though single readings can be large; an effect the other way counts as inactive or inconclusive.

Calcium and integrin-binding protein 1 (Homo sapiens), sequence (Q99828 whole entry, looked up): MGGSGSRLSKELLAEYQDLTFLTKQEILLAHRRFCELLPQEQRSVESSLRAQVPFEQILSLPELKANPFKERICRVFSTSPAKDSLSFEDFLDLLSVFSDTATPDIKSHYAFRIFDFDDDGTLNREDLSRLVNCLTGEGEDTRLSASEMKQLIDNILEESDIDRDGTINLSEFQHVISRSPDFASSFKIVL

`Nc1ccc(O)cc1`: the Potency entry in test [1] was “inactive”. Also, the compound was classed as inactive in test [2] and in test [3].

Regarding `NS(=O)(=O)c1cc(C(=O)NN2C[C@H]3[C@H]4CCC(C4)[C@H]3C2)ccc1Cl`, the Potency result in test [1] and in test [4] was “inactive” each time. Also, the compound was called inactive in test [2].

Regarding `C[C@]12CCC(=O)C=C1CC[C@@H]1[C@@H]2[C@@H](O)C[C@@]2(C)[C@H]1CC[C@]2(O)C(=O)COC(=O)CCC(=O)O`, the Potency result in test [1] and in test [4] was “inactive” throughout. The call in test [2] and in test [3] was inactive.

With `CC(C)(c1ccc(O)cc1)c1ccc(O)cc1`, the Potency entry in test [1], in test [4] and in test [5] was “inactive” each time. Further, the outcome in test [3] was inactive.

Consider `O=C1Nc2ccccc2C1(c1ccc(O)cc1)c1ccc(O)cc1`, for which the Potency result in test [1] and in test [4] was “inactive” each time. Further, the compound was classed as inactive in test [2] and in test [3].

On to `CCCCCCCCCCCCCCCCCCNC(=O)OC1CCN(C(=O)OC[C@H](COC(=O)N(Cc2cccc[n+]2CC)C(=O)c2ccccc2OC)OC)CC1`, for which the Potency result in test [1] and in test [4] was “inactive” each time. The call in test [2] and in test [3] was inactive.

With `CC(=O)[C@@]1(O)CC[C@H]2[C@@H]3C[C@H](C)C4=CC(=O)CC[C@]4(C)[C@H]3CC[C@@]21C`, the Potency entry in test [1] and in test [4] was “inactive” each time. In addition, the compound was called inactive in test [2] and in test [3].

Consider `CCOC(=O)C1=C(C)NC(C)=C(C(=O)OCC)C1c1ccccc1/C=C/C(=O)OC(C)(C)C`, for which the Potency result in test [1] and in test [4] was “inactive” throughout. The result in test [2] and in test [3] was inactive.

Turning to `Nc1ccc2cc3ccc(N)cc3nc2c1`, the Potency entry in test [1] is “inactive”. Besides, the compound was classed as inactive in test [2] and in test [3]. Moreover, in test [4], the Potency is 2240 nM (active).
